# PubChem BioAssay AID686979 (National Center for Advancing Translational Sciences (NCATS), 2013)
# Where “and” joins values, the source holds several entries; their conditions need not be identical. Identical values can stand only once. Out of some 420,000 compounds screened, about 50,000 (12%) were called active. Roughly 26% stayed inconclusive and do not appear here. Calls follow the shape of the dose curve; as a rule, active = well fitted inhibition curve with a large enough effect; inconclusive = small, poorly fitted or top-dose-only effect; inactive = flat fitted curve, though single readings scatter. The entries come from a sample that favours actives as a whole. Where a SMILES comes first, the peptide text is derived from it. [ ]: non-standard residue; d: D form. ξ: configuration not given here. Ac5c = NC1(C(=O)O)CCCC1; ξS = NC(CO)C(=O)O
# Experiment: qHTS for Inhibitors of human tyrosyl-DNA phosphodiesterase 1 (TDP1): qHTS in cells in presence of CPT; also: nearly all actives have a fitted effect of over 55% in size
# Settings: chicken DT40 Tdp1-/-;hTDP1 cells + 20 nM CPT, ATP luminescence, 48 h; series mostly up to 46.2 µM; activity change, negative = growth inhibition: at the top concentration
# How it was run: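 Chicken DT40 Tdp1-/- cells complemented with human TDP1, 400 cells/well, exposed to compounds plus 20 nM camptothecin for at least 48 h at 37 C; viability read as ATP content by CellTiter-Glo luminescence.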
# % is scaled to controls: 0 for no effect and ±100 for the full control effect; potency is read from the fitted curve at half-maximal effect.
SMILES,"activity change, negative = growth inhibition",Potency
COC(=O)c1ccc(C(=O)NC2CC(C)(C)Cc3c2cnn3-c2ccc(F)cc2)nc1 (configuration not stated),,1.84 µM (active)
Cc1ccc(C)c(N2CCN(C(=O)CCc3c(C)nc4c(c3C)c(=O)n(C)c(=O)n4C)CC2)c1,-1.63% (inactive),
COc1cc(/C=N/O)cc(Br)c1OCc1cccc(Cl)c1,-6.06% (inactive),
O=C(Cn1ncn2nc(-c3cccs3)cc2c1=O)NCc1cccc(Br)c1,-20.4% (inactive),
CC(=O)c1cc(C#N)c(N2CCCCC2)nc1C,-24.1% (inactive),
CCOC(=O)Cc1csc(NC(=O)COc2ccc3c(C)cc(=O)oc3c2)n1,-16.1% (inactive),
CC(C)N(C(=O)CSc1nc(COc2ccccc2)nc2ccccc12)C(C)C,,23.1 µM (active)
O=C(NNC(=O)c1csc(-c2cccnc2)n1)Nc1ccc(Cl)cc1,-15% (inactive),
N#C/C(=C\c1ccc(O)c(O)c1)C(=O)NCc1ccccc1,,29.9 µM (active)
CSc1ccc(CCNC(=O)CS(=O)(=O)Cc2nc(-c3ccccc3F)oc2C)cc1,-0.97% (inactive),
CCOC(=O)c1c(NC(=O)CCl)sc(C(=O)N(CC)CC)c1C,,13 µM (active)
O=[N+]([O-])c1cc(S(=O)(=O)Nc2cccc(Cl)c2)ccc1N=Nc1c(O)[nH]c2ccccc12,,20.6 µM (active)
Nc1nc(N)c(N=O)c(N)n1,-0.158% (inactive),
O=C(COC(=O)c1cc(-c2cccs2)nn1-c1ccccc1)Nc1cc([N+](=O)[O-])ccc1Cl,8.85% (inactive),
CCC1CCCCN1S(=O)(=O)Cc1ccccc1Cl (configuration not stated),-0.993% (inactive),
CC(=O)OCCOCn1cnn2c(=O)c(Br)c(C)nc12,1.1% (inactive),
COc1ccc(Nc2cc(=O)n(-c3ccccc3)c3c2c(=O)n(C)c(=O)n3C)cc1,16% (inactive),
O=C(CN1CCN(CC(=O)Nc2ccc3c(c2)OCO3)CC1)Nc1ccc(F)cc1,-6.39% (inactive),
O=C(CC1C(=O)NCCN1Cc1ccc(-c2ccccc2)cc1)NCC1CCOCC1 (configuration not stated),2.47% (inactive),
Cc1ccccc1-c1cc(C(=O)NCC2CC2)n(CC2CC(c3cccnc3)=NO2)n1 (configuration not stated),0.873% (inactive),
COC(=O)CSc1nc2ccccc2c(=O)n1Cc1ccccc1,0.481% (inactive),

SMILES,"activity change, negative = growth inhibition",Potency
CCCCc1nc2cc(C(=O)NCCc3cnn(C)c3)ccc2o1,-21.1% (inactive),
CCOC(=O)C(CO)NC(=O)C1(NC(C)=O)CCCC1 (configuration not stated) (Ac-[Ac5c]-[ξS]-OEt),18% (inactive),
O=C(NC1CCN(Cc2ccccc2)CC1)c1ccccc1F,-25.2% (inactive),
CN[C@@H]1[C@@H](O)[C@@H](O[C@@H]2[C@H](O)[C@H](O[C@H]3OC(CN)=CC[C@H]3N)[C@@H](N)C[C@H]2N)OCC1(C)O (some centres not stated),0.521% (inactive),
CCc1nc2ccc(C(=O)N3CCN(c4cccc(Cl)c4)CC3)cc2nc1CC,-30.4% (inactive),
NC(=O)CSc1nnc(NC(=O)c2ccc3ccccc3c2)s1,,inactive
CC1CCN(C2=NC(=O)/C(=C/c3cn[nH]c3-c3ccccc3)S2)CC1,-28.9% (inactive),
C[C@H](CO)N1C[C@H](C)[C@@H](CN(C)S(=O)(=O)c2ccc(F)cc2)OCc2cnnn2CCCC1=O,-11.4% (inactive),
C/C(=N\NC(=O)C(N)=O)c1ccc2c(c1)OCCO2,13.6% (inactive),
CCCn1nc2cc(C(=O)NCc3ccccc3)ccc2c1OCC,-13.4% (inactive),
CC(=O)c1ccc(NC(=O)c2cc(-c3cccs3)on2)cc1,4.84% (inactive),
CN1CCN(c2ccc(S(=O)(=O)N3CCCCC3)cc2NC(=O)Cc2ccccc2F)CC1,-7.49% (inactive),
O=C(CCc1ccc(S(=O)(=O)N2CCOCC2)cc1)OCC(=O)c1ccc(Br)cc1,9.72% (inactive),
O=C(Nc1ccc(NC(=O)c2ccc3c(c2)OCO3)cc1)c1cccc(Cl)c1,12% (inactive),
COc1ccc(-c2c3c(=O)n(C)c(=O)n(C)c3cn2-c2cccc(OC)c2)cc1,,29.1 µM (active)
CCCCOC(=O)Nc1nnc(CC(=O)NCc2ccccc2)s1,,inactive
CCOC(=O)c1cnc(SCC(=O)Nc2ccccc2C(=O)OC)nc1N,,16.4 µM (active)
CCC(C(=O)NC1CCCCC1)N(C(=O)c1snc(C(N)=O)c1N)c1ccc(OC)cc1OC (configuration not stated),-28.2% (inactive),
NS(=O)(=O)c1cccc(NC(=O)COC(=O)/C=C/c2ccco2)c1,1.47% (inactive),
CC(C)n1c(-c2cccs2)nc2ccccc21,-29.4% (inactive),
CC(=O)c1ccc(S(=O)(=O)N(C)CCCC(=O)N(C)Cc2ccccc2F)cc1,-5.41% (inactive),

SMILES,"activity change, negative = growth inhibition",Potency
COc1ccc(-n2c(SCC(=O)Nc3sc4c(c3C#N)CCCC4)nnc2-c2ccc(O)cc2)cc1,-19.3% (inactive),
CCn1c(SCC(=O)c2ccc(Cl)s2)nnc1-c1cccs1,-29.9% (inactive),
Cc1ccc(NC(=O)C(CC(=O)O)C2CCCO2)c(C)c1 (configuration not stated),-2.25% (inactive),
C/C(=N\NS(=O)(=O)c1cccc([N+](=O)[O-])c1)c1cc2ccccc2o1,1.15% (inactive),
Cc1nc2c(-c3ccccc3)c(C)[nH]n2c(=O)c1Cl,-0.299% (inactive),
COc1cc2c(cc1OC)CN(C(=O)c1cc(S(=O)(=O)N3CCCCC3)ccc1Cl)CC2,,20.6 µM (active)
COc1ccc(CNC(=O)CN2C(=O)NC3(CCCc4sccc43)C2=O)cc1 (configuration not stated),6.22% (inactive),
CCc1nccn1S(=O)(=O)c1cc(Br)ccc1Br,-16.5% (inactive),
Nc1[nH][nH]c(=O)c1N=Nc1ccc2c(c1)OCO2,-26.6% (inactive),
CCC(C(=O)OC)n1cnc2c(oc3ccccc32)c1=O (configuration not stated),3.5% (inactive),
CC1CCN(CC(=O)Nc2nccs2)CC1,-24.2% (inactive),
COc1ccc(C(=O)N/N=c2\oc3ccccc3cc2C(N)=O)cc1,-8.26% (inactive),
COc1cc(CCC(=O)N2CCN(c3ccccc3Cl)CC2)cc(OC)c1OC,,11.6 µM (active)
CC(C)Oc1ccc(C(=O)NC(C)(C)CO)cc1,-10.2% (inactive),
O=C(NCc1cccs1)C1CCN(S(=O)(=O)c2ccc(Cl)cc2)CC1,1.59% (inactive),
CCCCn1c(N)c(N(CCC(C)C)C(=O)COC(=O)c2cccnc2OCC)c(=O)[nH]c1=O,-10.1% (inactive),
O=C(N/C(=C\c1ccc([N+](=O)[O-])cc1)C(=O)N1CCCCC1)c1ccco1,1.48% (inactive),
COc1cc(C(=O)N2CCN(C3CCC(C)CC3)CC2)cc(OC)c1OC (configuration not stated),-24.6% (inactive),
CS(=O)(=O)Nc1cccc(C2=NN(C(=O)c3cccc(F)c3)C(c3cccs3)C2)c1 (configuration not stated),,23.1 µM (active)
COc1ccc(C(=O)Nc2ccc3nc(N4CCCCC4)cc(C)c3c2)cc1OC,,23.1 µM (active) and 20.6 µM (active)
